# Experimental data taken from PubChem BioAssay (NCATS).
# Inconclusive results are not listed. Where a call stands in place of a potency, no number is given. Calls of active or inactive are those of the source. Unless noted, calls come from the whole dose curve; as a rule, active = well fitted curve in the direction sought with a large enough effect; inconclusive = small, poorly fitted or top-dose-only effect, or another doubt; inactive = no such curve, though single readings can be large; an effect the other way counts as inactive or inconclusive.
# Key:
# [1] = target: Thioredoxin reductase 1, cytoplasmic (Rattus norvegicus) (UniProt O89049); assay: qHTS Assay for Substrates of Mammalian Selenoprotein Thioredoxin Reductase 1 (TrxR1) (AID 488772);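 note: NADPH fluorescence in the first read after selenite addition and not the 8 min delta; series mostly up to about 57 µM; a drop in NADPH fluorescence below the no-compound background marks a TrxR1 substrate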
# Chain of Thioredoxin reductase 1, cytoplasmic (Rattus norvegicus) (O89049 whole entry, looked up): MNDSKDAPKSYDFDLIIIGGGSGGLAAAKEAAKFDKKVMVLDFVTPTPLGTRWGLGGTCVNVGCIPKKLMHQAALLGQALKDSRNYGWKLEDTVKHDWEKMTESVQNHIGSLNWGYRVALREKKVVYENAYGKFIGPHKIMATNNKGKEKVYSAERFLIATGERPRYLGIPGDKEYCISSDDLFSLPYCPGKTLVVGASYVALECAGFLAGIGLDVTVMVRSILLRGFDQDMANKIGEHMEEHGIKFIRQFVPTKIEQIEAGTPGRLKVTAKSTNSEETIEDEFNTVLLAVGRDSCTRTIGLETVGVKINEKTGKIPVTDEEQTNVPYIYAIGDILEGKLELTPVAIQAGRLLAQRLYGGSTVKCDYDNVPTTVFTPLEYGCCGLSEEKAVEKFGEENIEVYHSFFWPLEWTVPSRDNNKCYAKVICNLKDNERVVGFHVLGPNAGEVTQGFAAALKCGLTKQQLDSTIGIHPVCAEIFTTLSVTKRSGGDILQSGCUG
# In short: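 Quantitative HTS in Tris-HCl buffer at pH 7.5 with EDTA and Tween-20, using rat TrxR1, 400 uM NADPH and 400 uM selenite (final). A fall in initial NADPH fluorescence relative to background marked substrate behaviour.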
# [2] = target: Flap endonuclease 1 (Homo sapiens) (UniProt P39748); assay: qHTS Validation Assay for the Inhibitors of Human Flap endonuclease 1 (FEN1) (AID 488816)
# Chain of Flap endonuclease 1 (Homo sapiens) (P39748 whole entry, looked up): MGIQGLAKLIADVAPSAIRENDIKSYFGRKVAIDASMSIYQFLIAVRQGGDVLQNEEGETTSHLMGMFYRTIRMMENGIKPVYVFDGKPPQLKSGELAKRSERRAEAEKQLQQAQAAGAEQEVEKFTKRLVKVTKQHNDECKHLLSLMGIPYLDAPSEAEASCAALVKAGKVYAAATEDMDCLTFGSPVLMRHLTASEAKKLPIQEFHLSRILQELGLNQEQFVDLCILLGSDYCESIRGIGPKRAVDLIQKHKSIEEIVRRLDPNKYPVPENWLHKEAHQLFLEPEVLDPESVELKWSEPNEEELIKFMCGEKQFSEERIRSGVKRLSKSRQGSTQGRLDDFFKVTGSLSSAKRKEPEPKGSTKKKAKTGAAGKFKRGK
# In short: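 FEN1, dispensed as a 10 nM reagent, was preincubated with pin-transferred compounds for 15 min at room temperature before substrate was added (50 nM final). Plates were read at 0 and 15 min, and a four-parameter Hill equation was fitted to the concentration-response data.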
# [3] = target: M-phase phosphoprotein 8 (Homo sapiens) (UniProt Q99549); assay: qHTS Validation Assay for Inhibitors for MPP8 Chromodomain Interactions with Methylated Histone Tails (AID 488949);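 note: AlphaScreen signal from MPP8 chromodomain bound to biotinylated H3K9me3 peptide; top concentration of the series differs between compounds; nearly all actives have a fitted effect of over 55% in size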
# Chain of M-phase phosphoprotein 8 (Homo sapiens) (Q99549 whole entry, looked up): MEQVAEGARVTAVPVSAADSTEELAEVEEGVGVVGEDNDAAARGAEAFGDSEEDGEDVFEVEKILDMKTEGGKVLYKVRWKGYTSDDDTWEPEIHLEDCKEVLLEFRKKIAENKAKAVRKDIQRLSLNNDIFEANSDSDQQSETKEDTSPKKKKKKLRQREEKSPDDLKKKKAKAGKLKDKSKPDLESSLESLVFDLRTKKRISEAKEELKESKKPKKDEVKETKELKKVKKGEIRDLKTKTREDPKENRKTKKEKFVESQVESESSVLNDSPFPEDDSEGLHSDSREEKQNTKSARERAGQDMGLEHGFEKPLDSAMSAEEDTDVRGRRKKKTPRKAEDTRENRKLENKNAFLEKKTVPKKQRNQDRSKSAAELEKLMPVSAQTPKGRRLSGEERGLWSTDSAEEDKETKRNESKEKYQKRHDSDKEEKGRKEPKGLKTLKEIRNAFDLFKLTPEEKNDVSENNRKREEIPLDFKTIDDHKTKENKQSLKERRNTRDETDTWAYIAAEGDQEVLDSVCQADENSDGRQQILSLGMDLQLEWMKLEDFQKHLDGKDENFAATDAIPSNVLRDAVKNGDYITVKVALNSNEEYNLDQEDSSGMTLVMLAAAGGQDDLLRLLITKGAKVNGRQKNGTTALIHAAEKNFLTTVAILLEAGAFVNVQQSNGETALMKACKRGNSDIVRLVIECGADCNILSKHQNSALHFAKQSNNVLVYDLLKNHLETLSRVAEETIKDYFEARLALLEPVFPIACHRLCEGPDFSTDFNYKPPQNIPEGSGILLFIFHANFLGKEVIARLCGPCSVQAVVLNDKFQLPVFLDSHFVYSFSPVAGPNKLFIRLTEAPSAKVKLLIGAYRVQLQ
# In short: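 Disruption of the preformed MPP8–trimethyl-H3K9 peptide complex (both 50 nM, 30 min, RT) is measured after 30 min compound exposure, using AlphaScreen proximity beads; aurintricarboxylic acid titration serves as plate control.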
# [4] = target: Methanococcus maripaludis chaperonin (MmCpn) (UniProt Q6LX38); assay: High-Throughput Screening for Modulators of Cytosolic Chaperonin Activity: MmCpn Primary Screen (AID 488978);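 note: 50 nM MmCpn enzyme hydrolysing 30 µM ATP at 37 °C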
# Chain of Methanococcus maripaludis chaperonin (MmCpn) (Q6LX38 1-543): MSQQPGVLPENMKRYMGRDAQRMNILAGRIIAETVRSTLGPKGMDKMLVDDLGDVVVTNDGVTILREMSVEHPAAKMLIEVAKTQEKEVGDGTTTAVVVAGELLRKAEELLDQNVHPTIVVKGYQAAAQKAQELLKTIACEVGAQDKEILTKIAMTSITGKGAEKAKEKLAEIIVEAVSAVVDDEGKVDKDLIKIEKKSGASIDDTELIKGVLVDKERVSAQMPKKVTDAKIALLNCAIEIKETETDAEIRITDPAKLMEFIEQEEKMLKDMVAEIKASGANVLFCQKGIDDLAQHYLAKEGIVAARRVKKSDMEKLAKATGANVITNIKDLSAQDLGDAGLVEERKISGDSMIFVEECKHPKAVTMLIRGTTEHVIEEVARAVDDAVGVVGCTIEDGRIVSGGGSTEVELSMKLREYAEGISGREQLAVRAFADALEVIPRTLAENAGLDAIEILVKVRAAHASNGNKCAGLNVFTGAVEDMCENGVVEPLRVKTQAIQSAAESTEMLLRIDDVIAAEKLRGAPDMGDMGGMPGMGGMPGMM
# In short: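 Measures ATPase turnover of the M. maripaludis chaperonin (50 nM final) against 30 uM ATP over 10 min at 37C, with compound added 5 min beforehand at room temperature. ADP is quantified by HTRF immunodetection.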
# [5] = target: D(1A) dopamine receptor (Homo sapiens) (UniProt P21728); assay: HTS Assay for Allosteric Agonists of the Human D1 Dopamine Receptor: Primary Screen for Agonists (AID 488981)
# Chain of D(1A) dopamine receptor (Homo sapiens) (P21728 whole entry, looked up): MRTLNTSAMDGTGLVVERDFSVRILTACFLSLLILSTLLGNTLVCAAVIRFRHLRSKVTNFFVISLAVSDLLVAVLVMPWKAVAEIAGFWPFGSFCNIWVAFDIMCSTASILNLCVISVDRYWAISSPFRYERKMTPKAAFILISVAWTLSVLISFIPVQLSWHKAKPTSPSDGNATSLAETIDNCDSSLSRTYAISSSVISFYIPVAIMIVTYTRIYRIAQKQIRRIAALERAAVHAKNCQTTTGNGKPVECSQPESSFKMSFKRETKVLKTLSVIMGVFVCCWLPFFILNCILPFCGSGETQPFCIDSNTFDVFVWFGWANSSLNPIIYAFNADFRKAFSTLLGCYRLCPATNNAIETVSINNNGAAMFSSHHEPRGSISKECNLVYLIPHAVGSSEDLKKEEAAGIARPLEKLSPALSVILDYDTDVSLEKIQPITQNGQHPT
# In short: (§1)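 Tetracycline-induced HEK293 T-REx cells force-coupled to calcium signalling were incubated overnight at 30 C and dye-loaded at room temperature. Calcium flux over 180 s after compound addition flagged agonists; a further 180 s read after EC20 dopamine flagged potentiators.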
# [6] = target: D(1A) dopamine receptor (Homo sapiens) (UniProt P21728); assay: HTS Assay for Allosteric Agonists of the Human D1 Dopamine Receptor: Primary Screen for Potentiators (AID 488982)
# In short: as §1
# [7] = target: D(1A) dopamine receptor (Homo sapiens) (UniProt P21728); assay: HTS Assay for Allosteric Agonists of the Human D1 Dopamine Receptor: Primary Screen for Antagonists (AID 488983);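 note: calcium flux response to an EC80 dopamine challenge measured with no-wash dye; nearly all actives have a fitted effect of over 65% in size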
# In short: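 Tetracycline-induced HEK293 T-REx cells expressing force-coupled D1 were plated overnight at 30 C, dye-loaded for calcium, and read kinetically. Compounds were pinned in, then an EC80 dopamine challenge followed after 180 s to reveal antagonism.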
# [8] = target: ATP-dependent 6-phosphofructokinase (Trypanosoma brucei brucei) (UniProt O15648); assay: qHTS Assay to Find Inhibitors of T. brucei phosphofructokinase: hit validation (AID 492961);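 note: luminescence reports ADP formed as PFK phosphorylates fructose-6-phosphate with ATP; series mostly up to about 51 µM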
# Chain of ATP-dependent 6-phosphofructokinase (Trypanosoma brucei brucei) (O15648 whole entry, looked up): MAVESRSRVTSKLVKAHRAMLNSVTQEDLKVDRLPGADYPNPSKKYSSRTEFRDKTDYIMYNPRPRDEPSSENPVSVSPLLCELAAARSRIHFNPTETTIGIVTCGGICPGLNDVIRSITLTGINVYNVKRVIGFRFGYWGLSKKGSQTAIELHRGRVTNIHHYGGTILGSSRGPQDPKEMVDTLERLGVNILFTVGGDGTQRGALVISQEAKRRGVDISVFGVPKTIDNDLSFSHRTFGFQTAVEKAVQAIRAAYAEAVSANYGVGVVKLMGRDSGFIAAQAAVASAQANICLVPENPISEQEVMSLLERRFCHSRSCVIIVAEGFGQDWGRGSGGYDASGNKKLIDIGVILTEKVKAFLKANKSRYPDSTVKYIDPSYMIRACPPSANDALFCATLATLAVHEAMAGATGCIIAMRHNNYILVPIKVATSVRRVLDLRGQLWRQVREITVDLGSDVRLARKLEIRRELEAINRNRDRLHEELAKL
# In short: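 PFK 1.25 nM, F6P 0.5 mM, ATP 0.1 mM, MgCl2 5 mM, 0.1 M TEA pH 8.0, Tween20 0.01%, BSA 0.1%; 45 min RT. ADP-Glo two-step detection, luminescence. qHTS titration; curve fitting with curve-class categorization.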
# [9] = Validation screen for small molecules that induce genotoxicity in human embryonic kidney (HEK293T) cells expressing luciferase-tagged ELG1 (AID 493106)
# In short: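 HEK293T cells expressing luciferase-tagged ELG1 were exposed to compound or DMSO vehicle for 16 hr at 37 °C, 5% CO2. Genotoxic stress raises ELG1 levels, so increased luciferase signal after ONE-Glo addition and 30 min at room temperature marks hits.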
# [10] = qHTS for Inhibitors of Cell Surface uPA Generation: Validation Assay (AID 493164);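 note: RAW 264.7 macrophage cells exposed to compound for 18 h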
# In short: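 RAW 264.7, 4000 cells/well, o/n plating; cpd 7-pt 1:5 dilution 2.45 nM–38.3 uM final; 18 h, 37 C/5% CO2; ATP-Lite, 5 s luminescence exposure.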
# [11] = target: Thyrotropin receptor (Homo sapiens) (UniProt P16473); assay: qHTS Assay for Antagonists of the Thyroid Stimulating Hormone Receptor (AID 488980); note: series mostly up to about 58 µM
# In short: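 Cells expressing human TSHR (HEK293) are dispensed in HBSS/HEPES containing 70 uM RO 20-1724, compound is added, then TSH at EC80 (4 nM final). Antibody in lysis buffer follows, 30 minutes at room temperature before HTRF detection.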
# [12] = target: ATPase family AAA domain-containing protein 5 (Homo sapiens) (UniProt Q96QE3); assay: Validation screen for small molecules that inhibit ELG1-dependent DNA repair in human embryonic kidney (HEK293T) cells expressing luciferase-tagged ELG1 (AID 493107);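 note: cells co-treated with the DNA-damaging agent 5-fluorouridine alongside compound; series mostly up to about 46 µM; inhibitors lower the ELG1-luciferase luminescence signal; nearly all actives have a fitted effect of over 70% in size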
# Chain of ATPase family AAA domain-containing protein 5 (Homo sapiens) (Q96QE3 whole entry, looked up, the tested form may be a part): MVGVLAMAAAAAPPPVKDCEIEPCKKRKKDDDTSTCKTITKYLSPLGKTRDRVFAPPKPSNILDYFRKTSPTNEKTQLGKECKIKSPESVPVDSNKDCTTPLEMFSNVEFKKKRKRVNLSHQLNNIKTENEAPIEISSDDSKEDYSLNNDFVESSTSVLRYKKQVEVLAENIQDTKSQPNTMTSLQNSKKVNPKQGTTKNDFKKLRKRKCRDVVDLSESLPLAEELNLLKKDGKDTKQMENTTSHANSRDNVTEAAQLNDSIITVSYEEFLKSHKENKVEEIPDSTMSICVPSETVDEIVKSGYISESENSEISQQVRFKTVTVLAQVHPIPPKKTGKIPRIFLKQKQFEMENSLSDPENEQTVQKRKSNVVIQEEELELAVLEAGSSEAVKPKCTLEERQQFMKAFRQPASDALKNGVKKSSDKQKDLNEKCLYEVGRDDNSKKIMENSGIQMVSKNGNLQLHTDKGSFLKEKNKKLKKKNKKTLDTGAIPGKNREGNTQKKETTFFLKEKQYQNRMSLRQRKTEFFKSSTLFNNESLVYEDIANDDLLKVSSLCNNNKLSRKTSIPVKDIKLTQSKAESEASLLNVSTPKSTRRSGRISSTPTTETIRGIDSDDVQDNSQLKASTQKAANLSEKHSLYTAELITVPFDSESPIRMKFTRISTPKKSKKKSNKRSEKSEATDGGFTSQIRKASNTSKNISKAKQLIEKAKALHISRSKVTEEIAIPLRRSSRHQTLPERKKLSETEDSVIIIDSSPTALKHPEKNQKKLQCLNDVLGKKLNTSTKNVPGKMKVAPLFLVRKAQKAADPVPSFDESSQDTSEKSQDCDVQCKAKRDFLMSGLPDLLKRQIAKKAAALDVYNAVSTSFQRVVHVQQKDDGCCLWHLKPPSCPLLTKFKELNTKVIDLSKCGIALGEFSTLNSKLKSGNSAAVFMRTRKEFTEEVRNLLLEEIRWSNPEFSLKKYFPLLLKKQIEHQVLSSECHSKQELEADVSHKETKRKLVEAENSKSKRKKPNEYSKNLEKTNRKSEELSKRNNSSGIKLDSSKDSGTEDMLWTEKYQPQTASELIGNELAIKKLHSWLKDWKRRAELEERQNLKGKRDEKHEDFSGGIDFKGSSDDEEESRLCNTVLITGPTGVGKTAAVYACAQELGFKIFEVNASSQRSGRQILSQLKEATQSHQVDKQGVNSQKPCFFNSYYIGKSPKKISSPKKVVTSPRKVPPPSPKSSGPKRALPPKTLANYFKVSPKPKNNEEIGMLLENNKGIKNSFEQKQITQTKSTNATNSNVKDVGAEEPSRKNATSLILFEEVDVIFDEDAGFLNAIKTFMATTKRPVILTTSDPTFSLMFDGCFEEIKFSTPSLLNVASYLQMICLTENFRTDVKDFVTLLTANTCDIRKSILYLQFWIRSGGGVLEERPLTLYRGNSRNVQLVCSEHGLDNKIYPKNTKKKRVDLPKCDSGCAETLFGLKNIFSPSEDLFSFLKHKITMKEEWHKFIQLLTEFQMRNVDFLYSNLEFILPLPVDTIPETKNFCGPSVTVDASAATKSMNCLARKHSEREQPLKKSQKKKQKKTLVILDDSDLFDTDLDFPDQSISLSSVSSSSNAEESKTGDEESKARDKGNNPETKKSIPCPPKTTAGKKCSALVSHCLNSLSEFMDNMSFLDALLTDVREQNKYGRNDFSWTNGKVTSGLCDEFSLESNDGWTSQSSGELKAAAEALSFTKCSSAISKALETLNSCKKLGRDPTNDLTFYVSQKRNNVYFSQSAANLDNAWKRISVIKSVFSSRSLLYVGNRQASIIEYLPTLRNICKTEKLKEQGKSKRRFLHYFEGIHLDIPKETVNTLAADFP
# In short: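 HEK293T cells expressing luciferase-tagged ELG1 were co-treated with 5-fluorouridine and compound or DMSO for 16 hr at 37 °C, 5% CO2. Luciferase activity was then read with ONE-Glo after 30 min at room temperature; suppressed signal indicates blocked ELG1 function.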
# [13] = target: Thyrotropin-releasing hormone receptor (Homo sapiens) (UniProt P34981); assay: qHTS for Small Molecule Agonists and Allosteric Enhancers of Human TRH Receptor: Validation Screen for Agonists (AID 493127;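 active = calcium activation more than 3 SD above the typical response in the agonist read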;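 note: intracellular calcium rise by fluo-8 fluorescence before TRH EC20 addition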); details: TRH receptor agonist cell assay; at 2 µM; stronger effect = higher value
# In short: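 TRHR-expressing cells were plated overnight in serum-containing medium, then loaded with fluo-8 calcium dye at room temperature for 30 min–1.5 h. After a 10 s baseline, compound was pin-transferred and calcium fluorescence (ex 480/em 530) read kinetically for agonist response.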
# [14] = Validation screen for small molecules that induce DNA re-replication in SW480 colon adenocarcinoma cells (AID 504364)
# In short: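 SW480 cells seeded at 250 per well were exposed to compound or DMSO for 48 hr at 37 C, 5% CO2, then stained with Hoechst for 40 min. DNA content per nucleus was imaged (405 nm ex, 500-530 nm em).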
# [15] = target: Chromobox protein homolog 1 (Homo sapiens) (UniProt P83916); assay: qHTS Validation Assay for Inhibitors of HP1-beta Chromodomain Interactions with Methylated Histone Tails (AID 488953);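 note: loss of AlphaScreen luminescence from HP1-beta binding biotinylated H3K9me3 peptide; series mostly up to about 110 µM; nearly all actives have a fitted effect of over 50% in size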
# In short: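 HP1-beta (50 nM) was preincubated 30 min at room temperature with biotinylated H3(1-18)K9me3 peptide (50 nM) in PBS pH 7.4, 0.01% Tween-20, then with compounds 30 min. AlphaScreen signal was read after streptavidin donor/nickel chelate acceptor beads (10 ug/mL final).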
# [16] = Nrf2 qHTS screen for inhibitors: Validation (AID 493153; active = well fitted inhibition curve with a large enough effect in the main read-out, with a control signal flat, not every such curve was filed as active; note: potency is the fitted concentration of half-maximal effect); details: Potency: luciferase luminescence; viability change: measured here: cytotoxicity max response
# In short: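 A549 cells carrying an ARE-driven firefly luciferase reporter, in 5% FBS OPTI-MEM, were treated with compounds in concentration-response for 18-24 h at 37°C. Viability was read by CellTiter-Fluor fluorescence, then Nrf2 activity by luciferase luminescence.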
compound,measurement,setting,value
COCCOC(=O)C1=C(C)NC(C)=C(C(=O)OC/C=C/c2ccccc2)C1c1cccc([N+](=O)[O-])c1 (stereo not drawn),outcome,[1],inactive
same,Potency,[2],inactive
same,Potency,[3],inactive
same,Potency,[4],inactive
same,Potency,[5],inactive
same,outcome,[6],inactive
same,Potency,[7],inactive
same,Potency,[8],inactive
same,Potency,[9],inactive
same,outcome,[10],inactive
OCc1cc(C(O)CNCCCCCCOCCCCc2ccccc2)ccc1O (stereo not drawn),outcome,[1],inactive
same,Potency,[2],inactive
same,Potency,[3],inactive
same,Potency,[4],inactive
same,outcome,[11],inactive
same,outcome,[6],inactive
same,Potency,[7],inactive
same,Potency,[8],inactive
same,Potency,[9],inactive
same,outcome,[12],inactive
same,activation,[13],-0.25% (inactive)
same,outcome,[10],inactive
same,outcome,[14],inactive
CCOC(CN1CCN(CC(C)C(=O)c2ccccc2)CC1)c1ccccc1 (stereo not drawn),Potency,[8],inactive
CC(C)(C)[C@]1(O)CCN2C[C@H]3c4ccccc4CCc4cccc(c43)[C@@H]2C1,outcome,[1],inactive
same,Potency,[2],inactive
same,Potency,[3],inactive
same,Potency,[15],inactive
same,Potency,[4],inactive
same,Potency,[9],inactive
same,outcome,[12],inactive
same,Potency,[16],inactive
same,viability change,[16],-7.91%
same,outcome,[10],inactive
O=C(O)c1ccccc1O,Potency,[8],inactive
CC12CCC(CC1)C(C)(C)O2,Potency,[8],inactive
c1ccc(CN(CC2=NCCN2)c2ccccc2)cc1,Potency,[8],inactive
CN(C)CCCN1c2ccccc2CCc2ccccc21,Potency,[4],inactive
same,outcome,[11],inactive
same,Potency,[5],inactive
same,Potency,[9],inactive
same,outcome,[12],inactive
same,activation,[13],2.19% (inactive)
same,Potency,[16],inactive
same,viability change,[16],-5.46%
same,outcome,[10],inactive
COc1ccc2c(c1)C(=O)N(CCc1ccc(S(=O)(=O)NC(=O)NC3CCCCC3)cc1)C(=O)C2(C)C,Potency,[8],inactive
C[C@]12C[C@H](O)[C@H]3[C@@H](CCC4=CC(=O)CC[C@@]43C)[C@@H]1CC[C@@H]2C(=O)CO,outcome,[1],inactive
same,Potency,[2],inactive
same,Potency,[3],inactive
same,Potency,[15],inactive
same,Potency,[4],inactive
same,Potency,[5],inactive
same,outcome,[6],inactive
same,Potency,[7],inactive
same,Potency,[8],inactive
same,Potency,[9],inactive
same,outcome,[12],inactive
same,Potency,[16],6.51 µM (active)
same,viability change,[16],-3.09%
same,outcome,[10],inactive
CC(=O)Nc1ccc(/C=N/NC(N)=S)cc1,Potency,[8],inactive
CC(=O)Oc1ccc(C2(c3ccc(OC(C)=O)cc3)C(=O)Nc3ccccc32)cc1,Potency,[8],inactive
CCCCN(CCCC)CC(O)c1cc(Cl)cc2c1-c1ccc(Cl)cc1/C2=C/c1ccc(Cl)cc1 (stereo not drawn),Potency,[8],inactive
CC1(C)[C@@H]2CC[C@@]1(C)C(=O)C2,Potency,[8],inactive
CC(C)(C)C(=O)C(Oc1ccc(Cl)cc1)n1ccnc1 (stereo not drawn),Potency,[8],inactive
CCOc1ccc2ccccc2c1C(=O)N[C@@H]1C(=O)N2[C@@H]1SC(C)(C)[C@@H]2C(=O)O,Potency,[8],inactive
COc1ccccc1O,Potency,[8],inactive
NCCNCCNCCNCCN,Potency,[8],inactive
CCCCCCCCCCCCOS(=O)(=O)O,Potency,[8],inactive
CCN(CC)CCNC(=O)c1c(C)[nH]c(/C=C2\C(=O)Nc3ccc(F)cc32)c1C,Potency,[8],inactive
O=C1OC(OC(=O)c2cccnc2Nc2cccc(C(F)(F)F)c2)c2ccccc21 (stereo not drawn),Potency,[8],inactive
Cc1ccc(C(C)C)cc2c(C)ccc1-2,Potency,[8],inactive
NC(=O)NC(=O)Cc1ccccc1,Potency,[8],inactive
CC(O)CN(CCN(CC(C)O)CC(C)O)CC(C)O (stereo not drawn),Potency,[8],inactive
CC1(C)CO[C@@H](CC(=O)O)CN1,Potency,[8],inactive
CC(C)(C)NCC(O)COc1ccc(NC(=O)NC2CCCCC2)cc1 (stereo not drawn),Potency,[8],inactive
CCCCc1ncc(/C=C(\Cc2cccs2)C(=O)O)n1Cc1ccc(C(=O)O)cc1,Potency,[8],inactive
O=C(Oc1ccccc1C(=O)O)c1ccccc1O,Potency,[8],inactive
O=C1c2c(O)cccc2Cc2cccc(O)c21,Potency,[8],inactive
Nc1ccc(S(=O)(=O)Nc2ccc(Cl)nn2)cc1,Potency,[8],inactive
Oc1cccc(O)c1,Potency,[8],inactive
Cn1cc[nH]c1=S,Potency,[8],inactive
C[C@H](N)[C@H](O)c1cccc(O)c1,Potency,[8],inactive
Cc1ncc(COP(=O)(O)O)c(C=O)c1O,Potency,[8],inactive
O=C1NS(=O)(=O)c2ccccc21,Potency,[8],inactive
O=C(O)c1ccccn1,Potency,[8],inactive
CCCCC(CC)COC(=O)c1ccccc1O (stereo not drawn),Potency,[8],inactive
Cc1cccc(C)c1NC(=O)CN(CC(=O)O)CC(=O)O,Potency,[8],inactive
Cc1cc(C(C#N)c2ccc(Cl)cc2)c(Cl)cc1NC(=O)c1cc(I)cc(I)c1O (stereo not drawn),Potency,[8],inactive
CCOC(=O)[C@H](CCc1ccccc1)N[C@@H](C)C(=O)N1C(=O)N(C)C[C@H]1C(=O)O,Potency,[8],inactive
Cc1cc2c(cc1S(N)(=O)=O)S(=O)(=O)CCC2,Potency,[8],inactive
CCC(=O)Nc1ccc(O)cc1,Potency,[8],inactive
CC(=O)c1ccc2c(c1)N(CCCN(C)C)c1ccccc1S2,Potency,[8],inactive
CCn1cc(C(=O)O)c(=O)c2cnc(N3CCNCC3)nc21,Potency,[8],inactive
O=C(O)c1ccccc1-c1ccc(C(F)(F)F)cc1,Potency,[8],inactive
Nc1ccc(S(=O)(=O)NC(=O)c2ccccc2)cc1,Potency,[8],inactive
CCCCOc1cc(C(=O)OCCN(CC)CC)ccc1N,Potency,[8],inactive
